# What was measured:
# [1] = tested on: Vero E6 infected with SARS-CoV-2; experiment: morphology score (similarity to uninfected cells); higher = more like uninfected cells; conditions: 24 h
# [2] = tested on: Vero E6 infected with SARS-CoV-2; experiment: SARS-CoV-2 infection rate relative to infected DMSO; higher = more infection, active = 60 or less; conditions: 24 h
SMILES,morphology score [1],SARS-CoV-2 infection rate [2]
CC(C)NNC(=O)c1ccncc1 [iproniazid] (10 µM),0.0745,108% (inactive)
Cc1ccc(-c2ncc(Cl)cc2-c2ccc(S(C)(=O)=O)cc2)cn1 [etoricoxib] (10 µM),-0.139,114% (inactive)
CN[C@@H]1[C@@H](O[C@H]2O[C@H](CO)[C@@H](N)[C@H](O)[C@H]2O)O[C@H]2C[C@@H](N)[C@@H](O[C@H]3[C@H](O)[C@@H](O)[C@H](N)C[C@@H]3N)O[C@@H]2[C@@H]1O [apramycin] (10 µM),0.0655,98% (inactive)
C[C@]12CC[C@H](O)C[C@H]1CC[C@@H]1[C@@H]2CC[C@]2(C)[C@@H](c3ccc(=O)oc3)C[C@H]3O[C@]132 [resibufogenin] (10 µM),-0.241,110% (inactive)
COc1cc2nccc(Oc3ccc(NC(=O)Nc4ccc(F)cc4F)c(F)c3)c2cc1OC (10 µM),0.12,111% (inactive)
C[C@H](Cn1cnc2c(N)ncnc21)OCP(=O)(O)O [tenofovir] (10 µM),-0.0359,105% (inactive)
CCCCOc1ccc(C(=O)Nc2ccc(F)cc2F)cc1 (10 µM),0.18,106% (inactive)
CO[C@H]1C[C@H](O[C@H]2[C@H](C)O[C@@H](O[C@@H]3/C(C)=C/C[C@@H]4C[C@@H](C[C@]5(C=C[C@H](C)[C@@H](C6CCCCC6)O5)O4)OC(=O)[C@@H]4C=C(C)[C@@H](O)[C@H]5OC/C(=C\C=C\[C@@H]3C)[C@]54O)C[C@@H]2OC)O[C@@H](C)[C@@H]1O [doramectin] (0.833333 µM),0.0705,104% (inactive)
CCCCCOc1ccc(-c2cc(-c3ccc(C(=O)N[C@H]4C[C@@H](O)[C@@H](O)NC(=O)[C@@H]5[C@@H](O)[C@@H](C)CN5C(=O)[C@H]([C@H](O)CC(N)=O)NC(=O)[C@H]([C@H](O)[C@@H](O)c5ccc(O)c(OS(=O)(=O)O)c5)NC(=O)[C@@H]5C[C@@H](O)CN5C(=O)[C@H]([C@@H](C)O)NC4=O)cc3)no2)cc1 [micafungin] (10 µM),0.0545,94.5% (inactive)
Clc1cccc(SC2CCNCC2)n1 [anpirtoline] (10 µM),0.0464,106% (inactive)
CCCCCCCCCCOc1cc2c(O)c(C(=O)OCC)cnc2cc1OCC [decoquinate] (10 µM),0.147,101% (inactive)
COC(=O)[C@H](CC(C)C)NC(=O)[C@@H](N)CC(C)C [leucylleucine-methyl-ester] (10 µM),0.113,99.5% (inactive)
CNC(=N)NCCC[C@H](N)C(=O)O [targinine] (10 µM),0.0428,106% (inactive)
O=S1(=O)OC(c2ccc(O)cc2)(c2ccc(O)cc2)c2ccccc21 [phenolsulfonphthalein] (10 µM),0.1,105% (inactive)
CCCn1c(=O)c2[nH]c(C3CCCC3)nc2n(CCC)c1=O (10 µM),0.0194,105% (inactive)
OC[C@H]1O[C@@H](c2ccc(F)c(Cc3cc4ccccc4s3)c2)[C@H](O)[C@@H](O)[C@@H]1O [ipragliflozin-L-proline] (10 µM),0.0125,110% (inactive)
CCOc1cc(C(=O)N2CCC(N3CCN(C)CC3)CC2)ccc1Nc1ncc2c(n1)N(C1CCCC1)c1ccccc1C(=O)N2C (10 µM),-0.264,122% (inactive)
N[C@@H](CSC(c1ccccc1)(c1ccccc1)c1ccccc1)C(=O)O [S-trityl-L-cysteine] (0.833333 µM),0.107,110% (inactive)
CN1CCN(c2ccc3ccccc3n2)CC1 [N-methylquipazine] (10 µM),0.139,100% (inactive)

SMILES,morphology score [1],SARS-CoV-2 infection rate [2]
Cc1ccc(S(=O)(=O)N2CCC[C@H]2c2ccc(F)cc2)cc1 (10 µM),-0.114,110% (inactive)
C#C[C@]1(O)CC[C@H]2[C@@H]3CCc4cc(OC)ccc4[C@H]3CC[C@@]21C [mestranol] (10 µM),-0.00302,110% (inactive)
C[N+](C)(C)CC(O)CC(=O)[O-] (centres undefined) [carnitine-(D/L)] (10 µM),-0.213,117% (inactive)
OC(c1ccccc1)(c1ccccc1)C1CCNCC1 [azacyclonol] (10 µM),-0.109,110% (inactive)
CCN(CC)CCOc1ccc(Nc2ncc3cc(-c4c(Cl)cccc4Cl)c(=O)n(C)c3n2)cc1 (10 µM),-0.126,123% (inactive)
CC1(C)[C@@H](OC(=O)CCC(=O)O)CC[C@]2(C)[C@H]3C(=O)C=C4[C@@H]5C[C@@](C)(C(=O)O)CC[C@]5(C)CC[C@@]4(C)[C@]3(C)CC[C@@H]12 (10 µM),0.0746,106% (inactive)
N[C@@H](C(=O)N[C@@H]1C(=O)N2C(C(=O)O)=C(Cl)CS[C@H]12)c1ccccc1 [cefaclor] (10 µM),0.0453,104% (inactive)
COc1cc(C)nc(-n2nc(C)cc2OC)n1 [epirizole] (10 µM),0.0529,111% (inactive)
COC(=O)N[C@H](C(=O)N1CCC[C@H]1c1ncc(-c2ccc(-c3ccc(-c4cnc([C@@H]5CCCN5C(=O)[C@@H](NC(=O)OC)C(C)C)[nH]4)cc3)cc2)[nH]1)C(C)C [daclatasvir] (10 µM),0.0693,90.5% (inactive)
CCN(CC)CCCC(C)Nc1c2ccc(Cl)cc2nc2ccc(OC)cc12 (centres undefined) [mepacrine] (0.833333 µM),0.481,55.5% (active)
O=C1CN=C(c2cccc(Br)c2)c2oc3ccccc3c2N1 (10 µM),0.0252,95.5% (inactive)
Nc1ncnc2c1ncn2C1CCCO1 (centres undefined) (10 µM),0.029,103% (inactive)
CC(=O)N[C@@H](CS)C(=O)O [acetylcysteine] (10 µM),0.183,95.5% (inactive)
OCCN(CCO)c1nc(N2CCCCC2)c2nc(N(CCO)CCO)nc(N3CCCCC3)c2n1 [dipyridamole] (10 µM),0.26,90.5% (inactive)
C=CC(=O)Nc1cccc(Oc2nc(Nc3ccc(N4CCN(C)CC4)cc3)ncc2Cl)c1 (10 µM),-0.115,118% (inactive)
CCN1CCCC1=O [1-ethyl-2-pyrrolidone] (10 µM),0.128,104% (inactive)
Cc1cc(CC(C)CC(C)(C)C)n(O)c(=O)c1 (centres undefined) [piroctone-olamine] (10 µM),0.406,88% (inactive)
CCN(CCNC(=O)Nc1ccccc1Br)c1cccc(C)c1 (10 µM),-0.0408,112% (inactive)
FC(F)(F)c1cccc(-c2noc(-c3cc(-c4ccccc4)c(C(F)(F)F)s3)n2)c1 (10 µM),-0.0447,114% (inactive)

SMILES,morphology score [1],SARS-CoV-2 infection rate [2]
CCCCCCCN(CC)CCC[C@@H](O)c1ccc(NS(C)(=O)=O)cc1 (racemic) [ibutilide] (10 µM),0.189,107% (inactive)
COc1ccncc1C(=O)NC(=O)Nc1ccc(-c2ccccc2)c(C(F)(F)F)c1 [S1P1-agonist-III] (10 µM),-0.0188,100% (inactive)
Cc1cnc(Nc2ccc(OCCN3CCCC3)cc2)nc1Nc1cccc(S(=O)(=O)NC(C)(C)C)c1 [fedratinib] (0.833333 µM),-0.054,99.5% (inactive)
c1ccc2c(c1)Sc1ccccc1N2C[C@H]1CN2CCC1CC2 [levomequitazine] (10 µM),0.0894,86% (inactive)
COC(=O)C1=CO[C@@H](O)[C@@H]2C(CO)=CC[C@H]12 [genipin] (10 µM),0.291,112% (inactive)
COc1ccc(CNC(=O)c2cc(-c3cncc(C)c3)ncc2-c2nccs2)nc1OC (10 µM),-0.0112,100% (inactive)
O=C(O)c1ccccc1Nc1cccc(C(F)(F)F)c1 [flufenamic-acid] (10 µM),0.156,99.5% (inactive)
CC(C)(S)C(=O)N[C@@H](CS)C(=O)O [bucillamine] (10 µM),-0.0447,107% (inactive)
Clc1ccc(C(OCCN2CCCCC2)c2ccccc2)cc1 (centres undefined) [cloperastine] (10 µM),0.412,75.5% (inactive)
O=c1[nH]cnc2c([C@@H]3N[C@H](CO)[C@@H](O)[C@H]3O)c[nH]c12 [forodesine] (10 µM),0.155,103% (inactive)
O=C(O)c1cc(/N=N/c2ccc(S(=O)(=O)Nc3ccccn3)cc2)ccc1O [sulfasalazine] (10 µM),0.0447,105% (inactive)
Cc1nc2cnc3ccc(C#Cc4cccnc4)cc3c2n1-c1ccc(C(C)(C)C#N)cc1 (10 µM),0.114,109% (inactive)
C[C@]12CC[C@H](O)CC1=CC[C@@H]1[C@@H]2CC[C@]2(C)C(c3cccnc3)=CC[C@@H]12 [Abiraterone (CB-7598)] (10 µM),-0.0295,115% (inactive)
CCOC(=O)C1=C(C)NC(C)=C(C(=O)OC)[C@@H]1c1cccc([N+](=O)[O-])c1 (racemic) [nitrendipine] (10 µM),-0.062,112% (inactive)
CN1CCC(OC(c2ccccc2)c2ccccc2)CC1 [diphenylpyraline] (10 µM),0.291,82.5% (inactive)
O=c1cc[nH]c(=O)[nH]1 [uracil] (10 µM),-0.002,108% (inactive)
COc1ccc(-n2[nH]c3c4c(ncc3c2=O)CCCCC4)cc1 (10 µM),0.194,96% (inactive)
CCCCC1(COC(=O)CCC(=O)O)C(=O)N(c2ccccc2)N(c2ccccc2)C1=O [suxibuzone] (10 µM),0.183,94.5% (inactive)
O=C(O)CCC(=O)O [succinic-acid] (10 µM),-0.0828,106% (inactive)

# Source: the supplement of paper PMC13380429
